Screening data: PubChem, National Center for Advancing Translational Sciences (NCATS)
In the library only some 8.2% were active in any assay of this set; here they are far more common.
KB-V1 MDR tox: qHTS assay for MDR1-selective chemotherapeutics: Primary screen using the drug-selected MDR subline cells KB-V1 | KB-V1 MDR cells viability, CellTiter-Glo, 72 h | Potency, µM (highest dose often 46.1 µM), actives largely listed as cytotoxic | hit rate 3.4% among 400,000 | AID 1347076, 2019; also: % is scaled to controls: 0 for no effect and ±100 for the full control effect; nearly all actives have a fitted effect of over 60% in size
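Readout: CellTiter-Glo luminescence, 10 min after addition. Cells: KB-V1 MDR subline, 72 h at 37 degrees C with compound. Analysis: corrected, normalized data fitted to concentration-effect curves.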
ELG1 DNA repair: qHTS screen for small molecules that inhibit ELG1-dependent DNA repair in human embryonic kidney (HEK293T) cells expressing luciferase-tagged ELG1 | HEK293T ELG1-luciferase reporter, luminescence, 16 h; DNA damage induced by 5-fluorouridine | hit rate 2.3% among 330,000 | Potency, µM (highest dose often 46.1 µM), inactives show at the highest dose activity change, negative = inhibition, most hits filed as inhibitors; also: % is scaled to controls: 0 for no effect and ±100 for the full control effect; nearly all actives have a fitted effect of over 55% in size
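Reporter activity after DNA damage by 5-fluorouridine is monitored. Compound-treated cells incubate 16 hr at 37 °C, then ONE-Glo is added for 30 min before luminescence reading.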
KB-3-1 tox: qHTS assay for MDR1-selective chemotherapeutics: Primary screen using the parental adenocarcinoma cell KB-3-1; KB-3-1 viability, CellTiter-Glo ATP luminescence, 72 h; Potency, µM (titrated, usually from 46.1 µM), actives largely listed as cytotoxic; hit rate 1.4% among 400,000; also: % is scaled to controls: 0 for no effect and ±100 for the full control effect; nearly all actives have a fitted effect of over 60% in size
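Parental KB-3-1 adenocarcinoma cells in phenol-red-free DMEM with 10% FBS were pin-treated with compounds at several concentrations, incubated 72 h at 37 °C, and viability read by CellTiter-Glo luminescence; concentration-effect curves were fitted after normalization.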
SW480 rerep: A quantitative high throughput screen for small molecules that induce DNA re-replication in SW480 colon adenocarcinoma cells; SW480 DNA re-replication, Hoechst DNA content imaging, 48 h; Potency, µM (top dose mostly 46.1 µM), for the others: at the highest dose re-replication activation, hits mostly activators; hit rate 1.8% among 340,000; also: % of control where 0% means no effect; nearly all actives have a fitted effect of over 55% in size
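Quantitative HTS format with DMSO vehicle controls; 48 hr drug incubation at 37 C, then 40 min Hoechst staining and scanning imager measurement at 405 nm excitation.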
MCF10A rerep: A quantitative high throughput screen for small molecules that induce DNA re-replication in MCF 10a normal breast cells | Potency, µM (doses to about 46.1 µM), for inactives: at the top dose activity, positive = re-replication, usual class: activators | hit rate 2.9% among 350,000 | MCF 10A DNA re-replication, Hoechst nuclear intensity, 48 h | AID 624296, 2012; also: % of control where 0% means no effect; nearly all actives have a fitted effect of over 50% in size
Active calls of the source: *; i = inactive; u = inconclusive; x = not tested or not shown; [ ] = dose if it differs, or a comment. Calls follow the shape of the dose curve; as a rule, active = well fitted curve in the direction sought with a large enough effect; inconclusive = small, poorly fitted or top-dose-only effect, or another doubt; inactive = no such curve, though single readings can be large; an effect the other way counts as inactive or inconclusive. Potency is read from the fitted curve at half-maximal effect.

SMILES	KB-V1 MDR tox	ELG1 DNA repair	KB-3-1 tox	SW480 rerep	MCF10A rerep
CC(C(=O)N1CCCCC1)N(C)CC(=O)Nc1cccc(F)c1 (centres undefined)	i	0.8%	i	-1.4%	-5.3%
O=C1CCCCCC[C@@H](O)[C@H](O)C[C@H](c2ccccc2)O1	u	x	i	x	x
O=C(c1ccc(S(=O)(=O)NCC2CCCO2)cc1)N1CCN(c2cccc(Cl)c2)CC1 (centres undefined)	i	9.2µM*	u	-1.0%	3.0%
Cc1ccc(Nc2nc(-c3ccc(S(=O)(=O)N4CCOCC4)cc3)cs2)cc1Cl	u	4.0%	i	8.6%	u
COc1cc(C2NC(=S)NC3=C2CCc2ccccc23)cc(OC)c1OC (centres undefined)	i	1.8%	i	-0.6%	0.3%
N#C/C(=C\c1ccc(-c2ccccc2C(=O)O)o1)c1nc2ccccc2[nH]1	u	u	i	u	u
Cn1c(=O)c2c(nc(NCc3ccccc3)n2CCCc2ccccc2)n(C)c1=O	2.91µM*	u	u	-6.2%	u
CC(=O)c1ccc(NC(=O)CCCN2C(=O)COc3ccc(C)cc32)cc1	i	2.6%	i	1.7%	15.7%
CCOc1ccc(C2C3=C(CC(C)(C)CC3=O)N(CC(=O)O)C3=C2C(=O)CC(C)(C)C3)cc1OCC	i	u	i	-7.7%	0.82µM*
Cc1ccc(CN2C(=O)c3ccccc3C2c2nnnn2C(C)C)cc1 (centres undefined)	u	x	i	x	x
COc1ccc(C2NC(=O)c3sc4nc(C)c(C(C)=O)c(-c5ccc(Cl)cc5)c4c3N2)cc1 (centres undefined)	i	5.2%	i	u	16.4µM*
Cc1nn(-c2ccccc2)c(Cl)c1C(=O)N1CCN(c2ncnc3c2cnn3-c2ccccc2)CC1	u	7.31µM*	u	u	u
Cc1nc(N2CCN(S(=O)(=O)c3ccccc3C#N)CC2)c2c(-c3cccs3)csc2n1	u	18.3µM*	u	-21.5%	u
Oc1c(Cl)cc(Cl)cc1/C=C/c1ccc2cccc(O)c2n1	u	23.1µM*	u	11.6µM*	6.51µM*
O=C1/C(=C\c2ccc(O)c(O)c2)SC(=S)N1Cc1ccccc1	u	u	u	u	11.8%
O=c1cc(-c2ccc(O)cc2)oc2ccc3ccccc3c12	u	u	u	19.7%	18.4µM*
COc1ccc(C(=O)CN2CCN(c3cc(C)nc4ccccc34)CC2)cc1	i	8.2µM*	i	-5.3%	-1.4%
CCc1ccc(CNC(=O)c2ccc(CSc3nc4ccncc4n3Cc3ccc(OC)cc3)cc2)cc1	i	x	i	x	x
COc1ccccc1NC(=O)CN1CCC(n2nnc3cc(F)ccc32)CC1	u	20.6µM*	i	-10.1%	11.7%
COC(=O)c1ccc(OCCCCN(C)Cc2ccccc2)cc1	i	-0.1%	u	24.4%	18.4µM*
COc1cccc(CN2CCN(C(=O)c3ccc(-c4ccccc4)cc3)CC2)c1OC	i	18.3µM*	i	-4.2%	5.3%
Cc1cc(C)cc(Nc2cc(C(=O)NCc3ccccc3)c3ccccc3n2)c1	i	x	u	x	x
COc1cc(C2N=C(N)Nc3nc4ccccc4n32)ccc1OCC(=O)O (centres undefined)	i	x	i	x	x
Cc1c(C(=O)NCCN(C)C)oc2ccc(S(=O)(=O)N3CCC4(CC3)OCCO4)cc12	i	15.1%	i	-2.0%	0.1%
COc1ccc(-c2cnnn2-c2ccc(NC(=O)/C=C/c3ccc(OC)c(OC)c3)cc2)cc1	i	5.8µM*	i	-1.5%	2.0%
SMILES	KB-V1 MDR tox	ELG1 DNA repair	KB-3-1 tox	SW480 rerep	MCF10A rerep
Fc1ccc(-c2nc(-c3cccs3)[nH]c2-c2ccc(F)cc2)cc1	16.4µM*	u	18.4µM*	82.9%	u
Cc1ccc(NP(=O)(c2ccc(N(C)C)cc2NC(=O)c2cccs2)N2CCOCC2)cc1Cl (centres undefined)	i	16.4µM*	i	u	2.8%
O=C(COC(=O)c1cccc(NC(=O)c2ccc(Br)cc2)c1)c1ccc(Cl)cc1	i	x	i	x	x
Cc1ccc(Nc2nc(N3CCOCC3)nc(N3CCOCC3)n2)cc1C	i	u	i	-8.0%	u
COc1ccc(CCN2C(=O)CC(C(N)=O)SC2=Nc2ccccc2)cc1OC (centres undefined)	20.6µM*	1.4%	i	-1.8%	3.9%
Cc1ccc(Cn2ncc3c(N4CCN(c5ccc(C)cc5)CC4)ncnc32)cc1	u	-19.9%	i	2.0%	24.0%
Cn1c(SCC(=O)N(C2CCCCC2)C2CCCCC2)nnc1-c1cccs1	i	u	u	u	13µM*
CCOC(=O)c1nc(C)nc(Sc2n[nH]c(-c3cc(C(F)(F)F)cc(C(F)(F)F)c3)n2)c1C	i	-18.5%	i	-19.5%	16.4µM*
COC(=O)C1=CN(Cc2ccc(OC)cc2)C=C(C(=O)OC)C1c1ccsc1	u	u	i	23.1µM*	u
CCOc1ccccc1OCC(=O)Nc1nnc(COC)s1	18.4µM*	-1.1%	i	-0.2%	5.2%
CC(=O)c1ccc(NC(=O)CN2C(=O)CCc3cc(S(=O)(=O)N4CCC(C)CC4)ccc32)cc1	u	x	i	x	x
COc1ccc(-c2cc(=O)c3c(C)cc(O)cc3o2)cc1	2.59µM*	x	i	1.4%	-4.1%
CCCCn1c(SCc2cccc([N+](=O)[O-])c2)nc2ccsc2c1=O	2.31µM*	u	i	-8.2%	16.4µM*
Cc1c(C(=O)Nc2ccc(Cl)cc2)c2ccccn2c1C(=O)c1ccc([N+](=O)[O-])cc1	i	1.1%	i	18.7%	5.6%
Cc1ccc(C)c(S(=O)(=O)NCc2ccc(C(=O)N3CCN(c4ccccc4)CC3)cc2)c1	u	u	i	12.8%	17.8%
Cc1ccc(-n2nc(C)c3c(C)cc(=O)n(CC(=O)Nc4cccc(C)c4C)c32)cc1	i	x	i	x	x
COc1ccccc1/C=C1/SC(=S)N(CCC(=O)Nc2cccnc2)C1=O	i	-1.9%	i	-13.4%	-9.6%
CCc1ccc2c(CN3CCC(C(=O)OC)CC3)cc(=O)oc2c1	i	18.5%	i	0.3%	4.5%
Oc1ccccc1C=NNC(=S)Nc1ccc(F)cc1	i	x	u	55.1%	u
Fc1ccc2c(c1)C(c1ccc(N3CCOCC3)cc1)=NNC(c1cccs1)=N2	10.3µM*	u	u	-0.2%	24.0%
